From ChEMBL document CHEMBL3433997, “St. Jude Leishmania screening dataset” (2016) come the findings set out here.

Usually inhibition stands for the drop in the measured response relative to a control, in per cent.

Each structure is given as a SMILES string.

This assay concerns the target Glucose transporter (Leishmania mexicana) (UniProt O61059). The assay can be described thus: ST_JUDE_LEISH: Cytotoxicity at 2uM final concentration against transgenic Leishmania Mexicana promastigotes LmGT2 that are glucose transport deficient and complemented with the L. Mexicana glucose transporter 2. Activity is measured by DNA content using SYBR green in vitro. The class given is functional.
For the compound `CN(c1ccc(NC(=O)Nc2cc(C(F)(F)F)ccc2F)cc1)c1ccnc(NCCN2CCOCC2)n1`, the inhibition was determined as 0.14%.
The result for `c1ccc(Oc2ccc(Nc3ccnc4cc(-c5ccc(CNCCN6CCOCC6)o5)ccc34)cc2)cc1` reads 0.92%.
For `Cc1[nH]c(C)c(-c2ccc(-c3ccc(F)cc3)nc2)c(=O)c1Br` the value was 1.04%.
On to `COC(=O)c1cccc(CNCc2cccc(-c3cccc(-c4nc5cc(C(F)(F)F)ccc5[nH]4)c3)c2)c1`, for which the inhibition was -2.5%.
As for `N=C(N)c1ccc(NCc2cccc(C(=O)O)c2)cc1`, the inhibition was found to be 3.66%.
For `COc1cc(NC(=O)c2cc([N+](=O)[O-])ccc2NC(=O)CNC2CCCC(C)C2C)cc(OC)c1` (stereo not given) the value was 3.41%; for `O=C(/C=C/c1ccc(Cl)c(Cl)c1)NCCCCCN1CCC(c2c[nH]c3c(-c4ccccc4)cccc23)CC1`, 3.07%; for `CN1CCN(CCCCCNc2c3ccccc3nc3ccccc23)CC1`, 17.9%.
For `Cn1c(=O)c2nc(-c3ccc(Cl)cc3)nnc2n(CCCC#N)c1=O` the value was 6.19%; for `CC(=O)c1c(Cc2ccccc2Cl)c[nH]c1C`, -1.32%; for `CCOC(=O)c1c[nH]c2c(ccc3ccccc32)c1=O`, 5.93%.
Consider `O=C(Nc1ccc(Cl)c(Cl)c1)N(Cc1ccccc1Br)C1CCNCC1`, for which the inhibition is 0.68%.
The result for `CN(C)Cc1ccc(-c2ccc3c(Nc4ccc(Oc5ccccc5)cc4)ccnc3c2)o1` reads 2.26%; that for `CC(C)CCN1CCC(Oc2ccc(NC(=O)c3ccc(F)cc3)cc2Cl)CC1`, 0.92%; that for `CC(=O)Nc1ccc(CCNC(C)Cc2ccc(C(=O)Nc3ccc(CC(C)NCCc4cccc(Cl)c4)cc3)cc2)cc1` (stereo not given), 0.98%.
The result for `COc1cc(NC(=O)N2CCc3ccc(OCCC4CCCN4C)cc32)cc(C(F)(F)F)c1` (stereo not given) reads -0.48%; that for `O=C(Nc1cccc(-c2ccc(-c3nc4ccccc4[nH]3)cc2)c1)c1cccnc1`, -0.92%; that for `N#Cc1ccc2c(c1)CCN(CCC1CCC(NC(=O)/C=C/c3ccc4ccccc4c3)CC1)CC2` (stereo not given), -1.14%.
The result for `COc1cc(C(=O)Nc2ccc(-c3nc4ccccc4[nH]3)cc2)cc(OC)c1OC` reads 3.39%.
On to `O=C(Nc1ccc(OC2CCN(Cc3ccccc3)C2)c(Cl)c1)c1ccc(F)cc1` (stereo not given), for which the inhibition came out at 4.21%.
For the compound `N#Cc1cccc(NC(=O)Nc2cccc(-c3ccc(-c4nc5cc(C(F)(F)F)ccc5[nH]4)cc3)c2)c1`, the inhibition was -7.53%.
The result for `Cc1cc2c(/C=C/C(=O)NC3CCC(CCN4CCc5ccc(C#N)cc5CC4)CC3)cccc2[nH]1` (stereo not given) reads 3.25%.
As to `CN1CCN(CCCN(Cc2cccc(-c3cccc(CNC4CCCC4)c3)c2)C(=O)CCC2CCCC2)CC1`, the inhibition was determined as 0.45%.
As to `O=C(Nc1cccc(CN2CCN(C(=O)c3ccccc3)CC2)c1)c1ccco1`, the inhibition was 7.1%.
For `O=C(/C=C/c1cccc(C(F)(F)F)c1)NCCCCCN1CCN(C(=O)Nc2ccc(Cl)c(Cl)c2)CC1` the value was 1.97%; for `c1ccn2c(Sc3ncnc4sccc34)ncc2c1`, -1.33%.
`COC(=O)Cc1ccc(N)c2ccccc12`: the inhibition is -2.13%.
`COc1nc(Nc2cccc(C)c2)nc(OC)n1`: the inhibition turned out to be 0.95%.
In the case of `O=C(NC(=S)Nc1cc(C(F)(F)F)cc(C(F)(F)F)c1)c1ccc(Cl)cc1`, the inhibition is -0.06%.
The result for `Cc1[nH]c(C)c(-c2ccc(C#Cc3ccc(F)cc3F)cc2)c(=O)c1Br` reads 0.22%; that for `Cc1cccc2nc(-c3ccc(-c4ccc(NC(=O)NCc5cccc(F)c5)cc4)s3)[nH]c12`, 5.43%.
For `CN(C)CCNc1ncnc2c1[nH]c1ccc(Cl)cc12` the value was 2.92%; for `Oc1ccc2ccccc2c1CNC1CCCCCC1`, 1.96%.
Take `CCN1CCCC(Nc2ccnc3cc4ccccc4cc23)C1` (stereo not given): the inhibition turned out to be 4.81%.
The result for `c1ccc(CNc2nc(NCCN3CCCCC3)nc3ccccc23)cc1` reads 4.27%.
In the case of `Cc1cc(C)cc(OCC(O)CN(Cc2cc(Cl)cc(Cl)c2)C(=O)Nc2ccccc2Cl)c1` (stereo not given), the inhibition was -7.19%.
For `COc1cccc2cc(C(=O)N[C@@H](CC(C)C)C(=O)N[C@H](/C=N/N3C(=O)CN(Cc4ccccc4)C3=O)CCc3ccccc3)oc12` the value was 6.11%; for `COc1ccc(CNC2Cc3ccccc3C2)cc1-c1ccc(S(=O)(=O)NCc2ccccc2)s1`, 4.36%; for `Cc1ccc(-c2cc3nc4c(c(NCCCn5ccnc5)n3n2)CCC4)cc1`, 0.92%.
With `CCCCCCn1c(Sc2ccc(C#N)c([N+](=O)[O-])c2)nnc1-c1ccc(OC)cc1`, the inhibition is -3.74%.
